Source: PubChem
D3 antag: D3 dopamine receptor (human) antagonism; max response, negative = inhibition, %; AID 652054; D3R cells, DiscoveRx beta-arrestin luminescence, antagonist mode; stronger effect = lower value; P35462; 2.5% of 360,000 active; in the data active = max response below about -50%; inconclusive = no clear call, values can overlap the other calls
Target sequence (P35462 whole entry, looked up): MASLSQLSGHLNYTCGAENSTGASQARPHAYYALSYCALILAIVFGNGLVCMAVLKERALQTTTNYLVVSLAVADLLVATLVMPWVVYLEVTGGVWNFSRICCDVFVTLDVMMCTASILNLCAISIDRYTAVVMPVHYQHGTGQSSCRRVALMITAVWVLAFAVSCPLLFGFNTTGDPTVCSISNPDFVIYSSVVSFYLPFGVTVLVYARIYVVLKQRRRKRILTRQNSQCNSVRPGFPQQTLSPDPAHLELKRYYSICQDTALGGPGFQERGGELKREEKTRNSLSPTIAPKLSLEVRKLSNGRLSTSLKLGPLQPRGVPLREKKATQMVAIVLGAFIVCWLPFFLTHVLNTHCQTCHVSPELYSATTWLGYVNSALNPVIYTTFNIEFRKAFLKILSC
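Cells expressing the human receptor were seeded at 1500 cells/well, incubated overnight at 37 degrees C in 5% CO2, then exposed to library compounds with dopamine controls for 90 minutes at 37 degrees C before luminescent detection.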
IL-1B inflam inh: inhibitors of inflammasome signaling (IL-1 beta secretion) | THP-1 LPS/ATP IL-1B secretion, AlphaLISA, 16 h; stronger effect = lower value | activity change, % at 57.5 µM | 4.7% of 360,000 active | AID 743279; in the data active = activity change below about -50%; inconclusive = mostly about -30% to -49%
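Secreted IL-1B measured by AlphaLISA bead assay after 16 h compound exposure of THP-1 cells; compounds (final up to 57.5 uM) added 1 h before LPS (250 ng/mL) and ATP (1.25 mM) stimulation; lower signal means less secretion.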
Integrin act MD: integrin-mediated muscular dystrophy alleviation activation; Potency, µM (top dose mostly 38.3 µM), hits mostly activators; 0.064% of 350,000 active; AID 624291; alpha7betagal myoblasts, beta-gal FDG fluorescence, 48 h; note: nearly all actives have a fitted effect of over 60% in size
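Alpha7betagal+/- myoblasts (passage 13) were plated 16-24 hr, then exposed to compounds (1:260 dilution of DMSO stock) for 48 hours at 37C. After MPER lysis, β-galactosidase reporter activity was read as FDG fluorescence (ex 480/em 540) after 30 minutes.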
S2 tox: cell viability loss in ATXN counter-screen | S2 cells (HEK-293 line with an ATXN2-luciferase reporter) viability, CellTiter-Fluor protease fluorescence, 24 h | Potency, µM (highest dose often 56.7 µM), hits mostly cytotoxic | 0.49% of 400,000 active | AID 651635; note: nearly all actives have a fitted effect of over 40% in size
D3 ag: D3 dopamine receptor (human) agonism; P35462; D3R DiscoveRx beta-arrestin cells, luminescence, 90 min; max activation, %; 0.58% of 410,000 active; AID 652048; in the data active = max activation above about 30%
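Agonist mode: compounds and dopamine controls were applied to plated cells for 90 min at 37 degrees C after an overnight attachment at 1500 cells/well. Luminescent read-out followed 30 - 60 minutes at room temperature with DiscoveRx detection reagent.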
ATXN2 expr inh: ATXN2 expression inhibition | HEK-293 ATXN2-luciferase reporter, luminescence, 24 h | Potency, µM (doses to about 57 µM), hits mostly inhibitors | 0.72% of 360,000 active; note: nearly all actives have a fitted effect of over 55% in size
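ATXN2-luciferase reporter cells (luciferase flanked by upstream and downstream ATXN2 gene portions) were treated 24 h at 37 °C with compounds at up to 57 uM. SteadyGlo luminescence gave expression; GF-AFC fluorescence gave viability.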
Large screens that a line does not name were inactive. Sampled rows, rich in hits. Any-hit rate of the full collection: about 7%. Unless noted, calls come from the whole dose curve; as a rule, active = well fitted curve in the direction sought with a large enough effect; inconclusive = small, poorly fitted or top-dose-only effect, or another doubt; inactive = no such curve, though single readings can be large; an effect the other way counts as inactive or inconclusive.

CC(Sc1nc2ccccc2s1)C(=O)c1c(N)n(C)c(=O)n(C)c1=O (stereo not given)	none (no result: ATXN2 expr inh)
Cc1oc(C(C)(C)C)cc1C(=O)N1CCN(c2ccc(C(F)(F)F)cn2)CC1	none (no result: ATXN2 expr inh)
CN(C)CCNC(=O)C(=O)NCC1OCCN1S(=O)(=O)c1ccc(F)cc1 (stereo not given)	S2 tox inconclusive (no result: ATXN2 expr inh)
COc1ccc(OC)c(-c2cc(C(=O)NCc3ccco3)no2)c1	D3 antag -54
C(=C\c1ccccc1)/CN1CCN(c2ncnc3c2oc2ccccc23)CC1	S2 tox inconclusive, D3 ag 40
COCCn1nnnc1SCC(=O)c1ccc(F)cc1	D3 antag -67
Cc1ccccc1-n1nnnc1SCC(N)=O	none
CC1(C(=O)NS(=O)(=O)c2ccccc2)CCN1C(=O)CC1CCCC1 (stereo not given)	none (no result: Integrin act MD)
CCOC(=O)c1cn[nH]c1NC(=S)Nc1ccc(OC)cc1	none
COc1ccc(OC)c(N(CC(=O)NC2CC3CCC2C3)S(=O)(=O)c2ccccc2)c1 (stereo not given)	IL-1B inflam inh -67
CC(C)(C)c1ccc(C(=O)N2CCCCCC2=O)cc1	ATXN2 expr inh 6.3µM
CC1CCN(Cc2c(O)ccc3c(=O)c(-c4nc5ccccc5s4)c(N)oc23)CC1	none (no result: ATXN2 expr inh)
COc1ccc(C(=O)ON=C2CCN(c3ccc([N+](=O)[O-])cc3)CC2)cc1	none
Cc1cc(F)ccc1-c1cc(C(=O)NCc2ccccc2)[nH]n1	D3 antag -89 (no result: Integrin act MD)
CN(C)CCCN(C(=O)c1cc(-c2cccs2)nc2ccccc12)c1nc2c(F)cccc2s1	IL-1B inflam inh -74
COc1ccc(-c2nc3cnccn3c2NCc2ccccc2)cc1SC1CCCCC1	IL-1B inflam inh inconclusive, D3 ag 40.4, ATXN2 expr inh inconclusive (no result: S2 tox)
Oc1cccc(-c2c3nc(c(-c4cccc(O)c4)c4ccc([nH]4)c(-c4cccc(O)c4)c4nc(c(-c5cccc(O)c5)c5ccc2[nH]5)CC4)C=C3)c1	S2 tox 7.1µM (no result: D3 antag, IL-1B inflam inh, Integrin act MD)
COc1cccc(S(=O)(=O)NCc2ccc(C(=O)N3CCN(c4ccccc4)CC3)cc2)c1	ATXN2 expr inh inconclusive
CC(=O)NC(c1cc(Cl)c2ccccc2c1O)C(C)C (stereo not given)	none (no result: D3 antag, IL-1B inflam inh, Integrin act MD, D3 ag)
Cc1csc(NC(=O)C(C)Oc2ccc(Br)cc2)n1 (stereo not given)	none
O=C(NC(c1ccccc1)c1ccsc1)C1CCN(Cc2ccc(Oc3ccccc3)cc2)CC1 (stereo not given)	D3 antag -100, IL-1B inflam inh inconclusive, S2 tox inconclusive (no result: Integrin act MD)
O=S1(=O)C=C(SCc2cccc(Cl)c2)Nc2ccccc21	IL-1B inflam inh -50.6
Cc1cccc(C)c1N1CCN(S(=O)(=O)c2ccccc2)CC1	none
Cc1ccccc1-n1nnnc1Sc1nnnn1-c1ccccc1	IL-1B inflam inh -116, S2 tox inconclusive, ATXN2 expr inh inconclusive
Cc1ccc(N(C(=O)Cn2nnc(-c3ccc(F)cc3)n2)C(C(=O)NC(C)(C)C)c2ccncc2)cc1 (stereo not given)	IL-1B inflam inh -69.1
Oc1ccc(C[C@H]2CNCCN2CC2(c3ccccc3)CC2)cc1	IL-1B inflam inh -61
NCC(=O)NCC(=O)NC[C@H]1O[C@@H](n2ccc(=O)[nH]c2=O)[C@H](O)[C@@H]1O	none
COc1cc(OC)c(C(=O)/C=C/c2ccccc2)c(O)c1O	IL-1B inflam inh -100.2, S2 tox inconclusive
Cc1ccc(CN2CCN(Cc3c(C)nn(C(C)C)c3C)CC2CCO)o1 (stereo not given)	none (no result: ATXN2 expr inh)
Nc1nonc1-n1nnc(C(=O)N/N=C/c2ccc(Br)cc2)c1CSC1=NCCS1	D3 antag inconclusive, IL-1B inflam inh -102, S2 tox inconclusive
COc1ccc(CNc2nc3c(c(=O)n(Cc4ccc(F)cc4)c(=O)n3C)n2C)cc1	none
Cc1oc(-c2ccc3c(c2)OCCO3)cc1C(=O)O	S2 tox inconclusive, ATXN2 expr inh 7.1µM
O=C(Nc1cc(Cl)ccc1-n1cncn1)c1ccc([N+](=O)[O-])o1	IL-1B inflam inh -65.1, S2 tox inconclusive
O=C(/C=C/c1ccc(Br)cc1)c1ccc(NC2=NCCCS2)cc1	D3 antag -55, IL-1B inflam inh -65, S2 tox 32µM, ATXN2 expr inh inconclusive
Cc1ccc(NC(=O)C2CC(=O)N(C(C)C)C2)cc1C (stereo not given)	IL-1B inflam inh -65 (no result: S2 tox)
NC(=O)C[n+]1cccc(CNC(=O)c2ccc(OC(F)F)cc2)c1	none
COc1ccc(C2CC(c3ccccc3)=NN2C(=O)CSc2ncn[nH]2)cc1 (stereo not given)	IL-1B inflam inh -70.8
O=[N+]([O-])c1ccc(CSC2=NCCN2)cc1	IL-1B inflam inh inconclusive, S2 tox inconclusive (no result: ATXN2 expr inh)
CCOC(=O)c1c(N)n(-c2ccc(N)cc2)c2nc3ccccc3nc12	none
COc1cccc(CNC(=S)Nc2ccc3c(c2)c(=O)n(C)n3Cc2csc(C)n2)c1	none (no result: Integrin act MD)
Oc1ccc(Nc2nc(-c3ccccc3)nc3ccccc23)cc1	IL-1B inflam inh -93.7, Integrin act MD inconclusive
CCc1ccc(-n2c(SCc3ccccc3F)nc3[nH]ncc3c2=O)cc1	S2 tox 20µM, ATXN2 expr inh inconclusive (no result: D3 antag, IL-1B inflam inh, Integrin act MD)
Cc1ccc(S(=O)(=O)N2CC(=O)Nc3ccccc32)c(C)c1NS(C)(=O)=O	none
CCCCCCn1c(C)nc2c(c1=O)c1nc3ccccc3nc1n2/N=C/c1ccco1	IL-1B inflam inh -53, S2 tox inconclusive, ATXN2 expr inh inconclusive
COc1ccc(C(NC(=O)c2cccnc2)c2cc(Cl)c3cccnc3c2O)cc1OC (stereo not given)	ATXN2 expr inh 16µM
COc1cccc(CN2CCN(c3ncccn3)CC2)c1OC	S2 tox inconclusive
CN(C)S(=O)(=O)c1ccc(C(=O)Nc2nnc(SCC(=O)N3CCOCC3)s2)cc1	none (no result: ATXN2 expr inh)
CCc1nc2ccc(C(=O)NCc3ccccc3OC)cn2c1N(C=O)CCC(C)C	none (no result: Integrin act MD)
CCOc1ccc(C(=O)Nc2ccc3oc(-c4ccc(C)cc4C)nc3c2)cc1Br	none (no result: D3 antag, IL-1B inflam inh, Integrin act MD, S2 tox, ATXN2 expr inh)
